# Reference: the supplement of paper PMC4022240
# ± gives the standard deviation.
# T1: HaloTag-ATRX ADD domain (163-292)
# T1 chain: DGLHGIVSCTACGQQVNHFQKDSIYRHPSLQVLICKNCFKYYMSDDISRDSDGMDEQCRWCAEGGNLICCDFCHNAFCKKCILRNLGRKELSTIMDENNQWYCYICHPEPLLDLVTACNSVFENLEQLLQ
# Tests used:
# Assay in all cases: peptide microarray binding signal (635 nm), min-max normalized on array (fraction of array maximum); higher = stronger binding
# Settings in all cases: peptide region: H2B 17-29
# [1] = molecular target: T1, HaloTag-ATRX ADD domain (163-292)
# Experimental: (§1)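 Histone 13-mer peptides were synthesized as cellulose conjugates with a C-terminal 20-atom PEG linker and printed in triplicate on nitrocellulose. The sequence given is the unmodified backbone; PTMs (Kme1/2/3, Kac, Sph/Tph, Rme/Rme2a/Rme2s, Rcit) are listed in the label and the 'peptide modifications' condition. Slides were probed at 4 °C for 1 h with biotin-labelled (HQ)5-HaloTag reader fusions (ATRX-ADD, ING2-PHD) then streptavidin-Alexa647, or with rabbit histone antibodies then anti-rabbit Alexa647. The mean 635 nm signal of the triplicate spots was scaled 0-1 between the lowest and highest values on each array.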
# [2] = molecular target: HaloTag-ING2 PHD (mouse Ing2 200-280)
# Experimental: as §1
# [3] = molecular target: anti-H3K4me3 antibody ab8580
# Experimental: as §1
# [4] = molecular target: anti-H3K9me3 antibody ab8898
# Experimental: as §1
# [5] = peptide modifications: H2BK20ac H2BK28ac, binder concentration: 1:2,000 dilution
# [6] = peptide modifications: H2BK20ac H2BK28ac, binder concentration: 1:10,000 dilution
# [7] = peptide modifications: H2BK20ac H2BK24ac H2BK28ac, binder concentration: 1:2,000 dilution
# [8] = peptide modifications: H2BK20ac H2BK24ac H2BK28ac, binder concentration: 1:10,000 dilution
# [9] = peptide modifications: H2BK23ac H2BK24ac H2BK28ac, binder concentration: 1:2,000 dilution
# [10] = peptide modifications: H2BK23ac H2BK24ac H2BK28ac, binder concentration: 1:10,000 dilution
# [11] = peptide modifications: H2BK23ac H2BK24ac, binder concentration: 1:2,000 dilution
# [12] = peptide modifications: H2BK23ac H2BK24ac, binder concentration: 1:10,000 dilution
# [13] = peptide modifications: H2BK20ac H2BK27ac, binder concentration: 1:2,000 dilution
# [14] = peptide modifications: H2BK20ac H2BK27ac, binder concentration: 1:10,000 dilution
# [15] = peptide modifications: H2BK23ac H2BK24ac H2BK27ac H2BK28ac, binder concentration: 1:2,000 dilution
# [16] = peptide modifications: H2BK23ac H2BK24ac H2BK27ac H2BK28ac, binder concentration: 1:10,000 dilution
# [17] = peptide modifications: H2BK20ac H2BK27ac H2BK28ac, binder concentration: 1:2,000 dilution
# [18] = peptide modifications: H2BK20ac H2BK27ac H2BK28ac, binder concentration: 1:10,000 dilution
# [19] = peptide modifications: H2BK20ac, binder concentration: 1:2,000 dilution
# [20] = peptide modifications: H2BK20ac, binder concentration: 1:10,000 dilution
# [21] = peptide modifications: H2BK23ac H2BK24ac H2BK27ac, binder concentration: 1:2,000 dilution
# [22] = peptide modifications: H2BK23ac H2BK24ac H2BK27ac, binder concentration: 1:10,000 dilution
# [23] = peptide modifications: H2BK20ac H2BK24ac H2BK27ac, binder concentration: 1:2,000 dilution
# [24] = peptide modifications: H2BK20ac H2BK24ac H2BK27ac, binder concentration: 1:10,000 dilution
binder,measurement,setting,value
AVTKAQKKDGKKR [H2B 17-29 A V T Kac A Q K K D G K Kac R],peptide microarray binding signal,"[1]; peptide modifications: H2BK20ac H2BK28ac, binder concentration: 50 nM",0.00245 ± 3.9e-05
same,peptide microarray binding signal,"[1]; peptide modifications: H2BK20ac H2BK28ac, binder concentration: 500 nM",0.00848 ± 0.00061
same,peptide microarray binding signal,"[2]; peptide modifications: H2BK20ac H2BK28ac, binder concentration: 10 nM",0.00328 ± 6.2e-05
same,peptide microarray binding signal,"[2]; peptide modifications: H2BK20ac H2BK28ac, binder concentration: 100 nM",0.00446 ± 0.00022
same,peptide microarray binding signal,[3]; [5],0.00126 ± 0.00023
same,peptide microarray binding signal,[3]; [6],0.000799 ± 8.3e-06
same,peptide microarray binding signal,[4]; [5],0.000393 ± 7.7e-06
same,peptide microarray binding signal,[4]; [6],0.000461
AVTKAQKKDGKKR [H2B 17-29 A V T Kac A Q K Kac D G K Kac R],peptide microarray binding signal,"[1]; peptide modifications: H2BK20ac H2BK24ac H2BK28ac, binder concentration: 50 nM",0.00815 ± 0.00023
same,peptide microarray binding signal,"[1]; peptide modifications: H2BK20ac H2BK24ac H2BK28ac, binder concentration: 500 nM",0.00795 ± 0.00026
same,peptide microarray binding signal,"[2]; peptide modifications: H2BK20ac H2BK24ac H2BK28ac, binder concentration: 10 nM",0.00853 ± 0.00032
same,peptide microarray binding signal,"[2]; peptide modifications: H2BK20ac H2BK24ac H2BK28ac, binder concentration: 100 nM",0.0068 ± 0.00034
same,peptide microarray binding signal,[3]; [7],0.00196 ± 0.00041
same,peptide microarray binding signal,[3]; [8],0.002054 ± 1.9e-05
same,peptide microarray binding signal,[4]; [7],0.0013 ± 0.00012
same,peptide microarray binding signal,[4]; [8],0.001614 ± 1.6e-05
AVTKAQKKDGKKR [H2B 17-29 A V T K A Q Kac Kac D G K Kac R],peptide microarray binding signal,"[1]; peptide modifications: H2BK23ac H2BK24ac H2BK28ac, binder concentration: 50 nM",0.0036 ± 3.9e-05
same,peptide microarray binding signal,"[1]; peptide modifications: H2BK23ac H2BK24ac H2BK28ac, binder concentration: 500 nM",0.00652 ± 0.00023
same,peptide microarray binding signal,"[2]; peptide modifications: H2BK23ac H2BK24ac H2BK28ac, binder concentration: 10 nM",0.00561 ± 8.2e-05
same,peptide microarray binding signal,"[2]; peptide modifications: H2BK23ac H2BK24ac H2BK28ac, binder concentration: 100 nM",0.00822 ± 0.00014
same,peptide microarray binding signal,[3]; [9],0.00143 ± 0.00012
same,peptide microarray binding signal,[3]; [10],0.00217 ± 0.00011
same,peptide microarray binding signal,[4]; [9],0.000544 ± 2.3e-05
same,peptide microarray binding signal,[4]; [10],0.00098 ± 1.7e-05
AVTKAQKKDGKKR [H2B 17-29 A V T K A Q Kac Kac D G K K R],peptide microarray binding signal,"[1]; peptide modifications: H2BK23ac H2BK24ac, binder concentration: 50 nM",0.00605 ± 0.00096
same,peptide microarray binding signal,"[1]; peptide modifications: H2BK23ac H2BK24ac, binder concentration: 500 nM",0.00486 ± 0.0017
same,peptide microarray binding signal,"[2]; peptide modifications: H2BK23ac H2BK24ac, binder concentration: 10 nM",0.00543 ± 0.00017
same,peptide microarray binding signal,"[2]; peptide modifications: H2BK23ac H2BK24ac, binder concentration: 100 nM",0.00347 ± 0.00023
same,peptide microarray binding signal,[3]; [11],0.000566 ± 8.2e-05
same,peptide microarray binding signal,[3]; [12],0.00257 ± 0.00026
same,peptide microarray binding signal,[4]; [11],0.000951 ± 7.5e-05
same,peptide microarray binding signal,[4]; [12],0.00115 ± 4.1e-05
AVTKAQKKDGKKR [H2B 17-29 A V T Kac A Q K K D G Kac K R],peptide microarray binding signal,"[1]; peptide modifications: H2BK20ac H2BK27ac, binder concentration: 50 nM",0.00332 ± 9.9e-05
same,peptide microarray binding signal,"[1]; peptide modifications: H2BK20ac H2BK27ac, binder concentration: 500 nM",0.00976 ± 0.00025
same,peptide microarray binding signal,"[2]; peptide modifications: H2BK20ac H2BK27ac, binder concentration: 10 nM",0.00573 ± 0.0013
same,peptide microarray binding signal,"[2]; peptide modifications: H2BK20ac H2BK27ac, binder concentration: 100 nM",0.00397 ± 0.00018
same,peptide microarray binding signal,[3]; [13],0.00349 ± 0.00028
same,peptide microarray binding signal,[3]; [14],0.000856 ± 8.9e-06
same,peptide microarray binding signal,[4]; [13],0.000755 ± 1.7e-05
same,peptide microarray binding signal,[4]; [14],0.000461 ± 8.7e-06
AVTKAQKKDGKKR [H2B 17-29 A V T K A Q Kac Kac D G Kac Kac R],peptide microarray binding signal,"[1]; peptide modifications: H2BK23ac H2BK24ac H2BK27ac H2BK28ac, binder concentration: 50 nM",0.00486 ± 0.00032
same,peptide microarray binding signal,"[1]; peptide modifications: H2BK23ac H2BK24ac H2BK27ac H2BK28ac, binder concentration: 500 nM",0.0102 ± 0.00019
same,peptide microarray binding signal,"[2]; peptide modifications: H2BK23ac H2BK24ac H2BK27ac H2BK28ac, binder concentration: 10 nM",0.00722 ± 0.00059
same,peptide microarray binding signal,"[2]; peptide modifications: H2BK23ac H2BK24ac H2BK27ac H2BK28ac, binder concentration: 100 nM",0.0164 ± 0.00086
same,peptide microarray binding signal,[3]; [15],0.00215 ± 0.00011
same,peptide microarray binding signal,[3]; [16],0.00205 ± 0.00011
same,peptide microarray binding signal,[4]; [15],0.00101 ± 6.9e-05
same,peptide microarray binding signal,[4]; [16],0.00138 ± 1.4e-05
AVTKAQKKDGKKR [H2B 17-29 A V T Kac A Q K K D G Kac Kac R],peptide microarray binding signal,"[1]; peptide modifications: H2BK20ac H2BK27ac H2BK28ac, binder concentration: 50 nM",0.00398 ± 4.1e-05
same,peptide microarray binding signal,"[1]; peptide modifications: H2BK20ac H2BK27ac H2BK28ac, binder concentration: 500 nM",0.00567 ± 0.00013
same,peptide microarray binding signal,"[2]; peptide modifications: H2BK20ac H2BK27ac H2BK28ac, binder concentration: 10 nM",0.003819 ± 3.5e-05
same,peptide microarray binding signal,"[2]; peptide modifications: H2BK20ac H2BK27ac H2BK28ac, binder concentration: 100 nM",0.00404 ± 0.00021
same,peptide microarray binding signal,[3]; [17],0.000812 ± 0.00014
same,peptide microarray binding signal,[3]; [18],0.00114 ± 1.2e-05
same,peptide microarray binding signal,[4]; [17],0.0005135 ± 4.8e-06
same,peptide microarray binding signal,[4]; [18],0.00075 ± 7.9e-06
AVTKAQKKDGKKR [H2B 17-29 A V T Kac A Q K K D G K K R],peptide microarray binding signal,"[1]; peptide modifications: H2BK20ac, binder concentration: 50 nM",0.00492 ± 0.0007
same,peptide microarray binding signal,"[1]; peptide modifications: H2BK20ac, binder concentration: 500 nM",0.00962 ± 0.0042
same,peptide microarray binding signal,"[2]; peptide modifications: H2BK20ac, binder concentration: 10 nM",0.00448 ± 0.00039
same,peptide microarray binding signal,"[2]; peptide modifications: H2BK20ac, binder concentration: 100 nM",0.00829 ± 0.0016
same,peptide microarray binding signal,[3]; [19],0.000378 ± 2.7e-05
same,peptide microarray binding signal,[3]; [20],0.0012 ± 4.3e-05
same,peptide microarray binding signal,[4]; [19],0.000483 ± 1.2e-05
same,peptide microarray binding signal,[4]; [20],0.000807 ± 2.5e-05
AVTKAQKKDGKKR [H2B 17-29 A V T K A Q Kac Kac D G Kac K R],peptide microarray binding signal,"[1]; peptide modifications: H2BK23ac H2BK24ac H2BK27ac, binder concentration: 50 nM",0.00329 ± 7.2e-05
same,peptide microarray binding signal,"[1]; peptide modifications: H2BK23ac H2BK24ac H2BK27ac, binder concentration: 500 nM",0.00362 ± 0.00012
same,peptide microarray binding signal,"[2]; peptide modifications: H2BK23ac H2BK24ac H2BK27ac, binder concentration: 10 nM",0.00406 ± 5.6e-05
same,peptide microarray binding signal,"[2]; peptide modifications: H2BK23ac H2BK24ac H2BK27ac, binder concentration: 100 nM",0.004039 ± 3.4e-05
same,peptide microarray binding signal,[3]; [21],0.00068 ± 1.9e-05
same,peptide microarray binding signal,[3]; [22],0.0012 ± 5.2e-05
same,peptide microarray binding signal,[4]; [21],0.000453 ± 1.3e-05
same,peptide microarray binding signal,[4]; [22],0.000519 ± 5.6e-06
AVTKAQKKDGKKR [H2B 17-29 A V T Kac A Q K Kac D G Kac K R],peptide microarray binding signal,"[1]; peptide modifications: H2BK20ac H2BK24ac H2BK27ac, binder concentration: 50 nM",0.00335 ± 0.0001
same,peptide microarray binding signal,"[1]; peptide modifications: H2BK20ac H2BK24ac H2BK27ac, binder concentration: 500 nM",0.00514 ± 0.00021
same,peptide microarray binding signal,"[2]; peptide modifications: H2BK20ac H2BK24ac H2BK27ac, binder concentration: 10 nM",0.0031 ± 0.00013
same,peptide microarray binding signal,"[2]; peptide modifications: H2BK20ac H2BK24ac H2BK27ac, binder concentration: 100 nM",0.00255 ± 0.00012
same,peptide microarray binding signal,[3]; [23],0.00289 ± 0.00021
same,peptide microarray binding signal,[3]; [24],0.00143 ± 2.4e-05
same,peptide microarray binding signal,[4]; [23],0.000649 ± 5.6e-05
same,peptide microarray binding signal,[4]; [24],0.0011 ± 1.1e-05
